The source of these data is PubChem BioAssay (NCATS).

Records with an inconclusive call do not appear. Entries that show only a call come without a potency. A number with no mark means an inactive call. Active and inactive are the calls of the source. Calls come from the whole dose curve; as a rule, active = well fitted inhibition curve with a large enough effect; inconclusive = small, poorly fitted or top-dose-only effect; inactive = no such curve, though single readings can be large or run the other way.
Potency is the fitted concentration of half-maximal effect.

The test deals with Zika virus NS2B-NS3 protease (unlinked complex). Put plainly: Primary screen GU Rhodamine qHTS for Zika virus inhibitors: Unlinked NS2B-NS3 protease assay (AID 1347159). Note: nearly all actives have a fitted effect of over 60% in size. Conditions: Recombinant ZIKV NS2B-NS3 protease, Rhodamine110 substrate fluorescence; series mostly up to 107 µM. The text has this: Avindra Nath, Ph.D., National Institute of Neurological Disorders and Stroke (NINDS), Bethesda, MD
Radhakrishnan Padmanabhan, Ph.D., Georgetown University (GU), Washington D.C.
Zika Virus causes congenital defects, including microcephaly and is associated with Guillain-Barre syndrome, eningoencephalitis and myelitis in infected adult. […] Using a target-based approach, we hope to establish a screening paradigm to uncover novel, cell-active NS2B-NS3 protease (Zika Virus) specific inhibitors from NCATS' collection of small molecules using qHTS.
Four assay panel was created to identify potential Zika Virus inhibitors. Namely, (1) GU unlinked NS2B-NS3 AMC tagged protease qHTS, (2) GU unlinked NS2B-NS3 Rhodamine tagged protease qHTS, (3) NINDS linked NS2B-NS3 AMC tagged protease qHTS, (4) NINDS linked NS2B-NS3 Rhodamine tagged protease qHTS. Active compounds were re-acquired and re-screened to confirm inhibition. Inhibitors were further screened against various confirmatory and counterscreens in dose response format.
Early Translation Branch (ETB)
National Center for Advancing Translational Sciences (NCATS), Rockville, MD
National Institute of Health (NIH), Bethesda, Maryland
Padmanabhan lab provided the NS2B hydrophilic domain and NS3 protease domain in a noncovalent complex used for the unlinked assay. Control compound aprotinin is obtained from Thermo Scientific (#78432; Waltham, Massachusetts). Rhodamine110 substrate ([N-Cbz]-Nle-Lys-Arg-Arg-Rhod110-Arg-Arg-Lys-Nle-[N-Cbz]) was purchased from either Genscript or Bachem.
1536-well Protease (Rhodamine110 Substrate) Assay:
Briefly, 3 microL of enzyme (25 nM final concentration), in assay buffer (10 mM Tris-HCl pH 8.0 with 0.01% Tween 20) were dispensed into a 1,536-well solid-bottom black plate (Greiner Bio One, Monroe, NC). Twenty-three nL of compounds (final concentration range 7.28 nM to 114 microM) or control Aprotinin (final concentration range 3.47 nM to 114 microM) were transferred via Wako Pin-tool (Wako Automation, Richmond, VA). Samples were incubated (room temperature, protected from light) for 15 minutes followed by a 1 microL Rhodamine110 substrate addition (1.5 microM final concentration). Plates were then immediately read on a ViewLux High-throughput CCD imager (PerkinElmer, Waltham, MA) equipped with FITC fluorescence optics (480(20) nm excitation, 540(25) nm emission), then incubated (room temperature, protected from light) for 15 minutes (~15% conversion). The change in fluorescence intensity over the 15-minute reaction period was normalized against no-inhibitor and no-enzyme controls and the resulting percent inhibition data were fitted to a 4-parameter Hill equation. Aprotinin was used as intraplate control.
(In general: In qHTS, concentration-response curves come from the screen itself.)
As to `CC(C)c1cc(C(=O)N2Cc3ccc(CN4CCN(C)CC4)cc3C2)c(O)cc1O`, the Potency entry is “inactive”.

On to `Cc1c(NC(=O)OC[C@@H]2COCCN2)cn2ncnc(Nc3ccc4c(cnn4Cc4cccc(F)c4)c3)c12`, for which the Potency entry was “inactive”.

On to `Cc1c(CN2CCN(S(C)(=O)=O)CC2)sc2c(N3CCOCC3)nc(-c3cnc(N)nc3)nc12`, for which the Potency entry is “inactive”.

With `COc1cc(-c2nn(C3CCC(N4CCN(C(C)=O)CC4)CC3)c3ncnc(N)c23)ccc1NC(=O)c1cc2ccccc2n1C` (stereo not given), the Potency entry was “inactive”.

Consider `CCS(=O)(=O)c1cccc(-c2cc(C(=O)NC3CCN(C)CC3)c(C)c3[nH]c4ncc(C)cc4c23)c1`, for which the Potency entry is “inactive”.

Take `O=C(O)C1(Cc2cccc(Nc3nccs3)n2)CCC(Oc2cccc(Cl)c2F)CC1` (stereo not given): the Potency was 6.31 µM (active).

Regarding `Cc1nc(N)ncc1-c1nc(N2CCOCC2)c2sc(C(C)(C)O)cc2n1`, the Potency entry is “inactive”.

With `CNC(=O)c1nn(C)c2c1C(C)(C)Cc1cnc(Nc3ccc(N4CCN(C)CC4)cc3)nc1-2`, the Potency result is “inactive”.

Take `CC1COC2(CCN(c3nc(=O)c4cc(C(F)(F)F)cc([N+](=O)[O-])c4s3)CC2)O1` (stereo not given): the Potency entry was “inactive”.

Take `COc1ccc2c(OCc3nnc4ccc(-c5ccccc5)nn34)ccnc2c1`: the Potency result is “inactive”.

Regarding `Cc1cnc(Nc2ccc(F)cc2Cl)nc1-c1c[nH]c(C(=O)N[C@H](CO)c2cccc(Cl)c2)c1`, the Potency is 39.8 µM (active).

Consider `COc1cccc2c(NCc3ccccc3)nc(-n3c(N)nc4ccccc43)nc12`, for which the Potency is 50.1 µM (active).

With `CCCNC(=O)Nc1ccc(Oc2ncnc3cc(OC)c(OC)cc23)cc1Cl`, the Potency result is “inactive”.

Take `COc1c(OCCCN2CCOCC2)ccc2c3n(c(=NC(=O)c4cnc(N)nc4)nc12)CCN3`: the activity change, negative = inhibition is 19.8% [at 19.1 µM].

With `CCNC(=O)Nc1ccc2ncc(Nc3ccc(C)cc3)nc2n1`, the Potency was 25.1 µM (active).

Regarding `CC(C)c1noc(N2CCC(COc3ccc(-c4ccc(S(C)(=O)=O)cc4)nc3)CC2)n1`, the Potency entry is “inactive”.

As to `Cc1cc(Nc2nc(N[C@@H](C)c3ccc(F)cc3)c(C#N)cc2F)n[nH]1`, the Potency result is “inactive”.

Turning to `CCCCOc1c(C(=O)c2c(F)cc(C)cc2F)cnc2n[nH]cc12`, the Potency entry is “inactive”.

Take `COc1cccc2nc(-c3cccs3)nc(NN3C(=O)C=C(C)C3=O)c12`: the Potency result is “inactive”.

Take `CCCn1c(=O)c2[nH]c(-c3cnn(Cc4cccc(C(F)(F)F)c4)c3)nc2n(CC)c1=O`: the Potency result was “inactive”.

Consider `NC1(Cc2ccc(Cl)cc2)CCN(c2ncnc3[nH]ccc23)CC1`, for which the Potency result was “inactive”.

Consider `CC(=O)c1c(C)c2cnc(Nc3ccc(N4CCNCC4)cn3)nc2n(C2CCCC2)c1=O`, for which the activity change, negative = inhibition was 5.34% [at 11.5 µM].

Consider `CC(C)(C)c1cc(NC(=O)Nc2ccc(-c3cn4c(n3)sc3cc(OCCN5CCOCC5)ccc34)cc2)no1`, for which the Potency entry was “inactive”.

Regarding `CC1(C)CCC(c2ccc(Cl)cc2)=C(CN2CCN(c3ccc(C(=O)NS(=O)(=O)c4ccc(N[C@H](CCN5CCOCC5)CSc5ccccc5)c(S(=O)(=O)C(F)(F)F)c4)cc3)CC2)C1`, the Potency was 2.24 µM (active).

Take `c1ccc2c(CCNc3ccc(Nc4ccncc4)cc3)c[nH]c2c1`: the Potency entry is “inactive”.

For the molecule `CCCCCCCCCC(=O)N[C@@H](Cc1c[nH]c2ccccc12)C(=O)N[C@H](CC(N)=O)C(=O)N[C@@H](CC(=O)O)C(=O)N[C@@H]1C(=O)NCC(=O)N[C@@H](CCCN)C(=O)N[C@@H](CC(=O)O)C(=O)N[C@H](C)C(=O)N[C@@H](CC(=O)O)C(=O)NCC(=O)N[C@H](CO)C(=O)N[C@@H]([C@@H](C)CC(=O)O)C(=O)N[C@@H](CC(=O)c2ccccc2N)C(=O)O[C@@H]1C`, the Potency entry was “inactive”.

With `CNC(=O)c1c(F)cccc1Nc1nc(Nc2cc3c(cc2OC)CCN3C(=O)CN(C)C)nc2[nH]ccc12`, the Potency entry is “inactive”.

On to `O=C(O)c1ccc2c(c1)nc(Nc1cccc(Cl)c1)c1ccncc12`, for which the Potency was 39.8 µM (active).

Regarding `N#Cc1c(O)c2c(-c3ccc(-c4ccccc4O)cc3)csc2[nH]c1=O`, the Potency was 2 µM (active).

Consider `COc1ccc(-c2cc3c(C)nc(N)nc3n(C3CCC(OCCO)CC3)c2=O)cn1` (stereo not given), for which the Potency entry was “inactive”.

Consider `Nc1nc(NCCNc2ncc(-n3ccnc3)c(-c3ccc(Cl)cc3Cl)n2)ccc1[N+](=O)[O-]`, for which the Potency entry is “inactive”.

As to `COc1ccc(F)c(F)c1C(=O)c1cnc(NC2CCN(S(C)(=O)=O)CC2)nc1N`, the Potency entry is “inactive”.

Turning to `O=C(Cc1ccc(-c2ccc(OCCN3CCOCC3)cc2)cn1)NCc1ccccc1`, the Potency result is “inactive”.

`CN(C)c1nc(Cc2ccc(NC(=O)c3ccc4ccccc4c3)cc2)nc(Cl)c1CC(=O)O`: the Potency was 28.2 µM (active).

Regarding `Cc1ccc2nc(NC(=O)CSc3nc4c(c(=O)n3-c3ccccc3)SCC4)sc2c1`, the Potency result is “inactive”.

With `C=CC(=O)N1CCC[C@@H](n2nc(-c3ccc(Oc4ccccc4)cc3)c3c(N)ncnc32)C1`, the Potency entry is “inactive”.

For the molecule `Cc1ccc(NC(=O)C2(c3ccc4c(c3)OC(F)(F)O4)CC2)nc1-c1cccc(C(=O)O)c1`, the Potency was 17.8 µM (active).

`NC(=O)c1cccc2cn(-c3ccc([C@@H]4CCCNC4)cc3)nc12`: the Potency result is “inactive”.

As for `CN1CCN(Cc2ccc(NC(=O)Nc3ccc(Oc4cc(NC(=O)C5CC5)ncn4)cc3)cc2C(F)(F)F)CC1`, the Potency result was “inactive”.

On to `COC(=O)Nc1ccc(-c2nc(N3CCOCC3)c3cnn(C4CCN(Cc5cccnc5)CC4)c3n2)cc1`, for which the Potency entry is “inactive”.
